This is an account of results in PubChem BioAssay (NCI).

Compounds without any hit were thinned out: in the full panel of roughly 83,000, 20% have a hit.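 Compound tested at a single concentration for 48 hours in 96-well plates; a percent growth value below 10 was scored as active.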 A number with no mark means an inactive call. The source made the active and inactive calls.

What all share (assay): NCI-60 one-dose screen, 48 h (100 = growth as untreated, 0 = no growth, -100 = all killed)
Common to all, as to conditions: 10 µM unless noted

Assay [1] relates to HCT-15 colon.
The test system of assay [2] is HT29 colon.
Assay [3] concerns SNB-75 CNS.
For assay [4], the system named is SNB-19 CNS.
The subject of assay [5] is U251 CNS.
Assay [6] relates to PC-3 prostate.
For assay [7], the system named is SK-MEL-5 melanoma.
The test system of assay [8] is UACC-62 melanoma.
In assay [9] the test system is LOX IMVI melanoma.
Assay [10] has as its system SK-MEL-28 melanoma.

Consider `C/C(Cc1ccc(Cl)cc1)=C(\c1ccc(OCCN2CCCCCC2)cc1)c1ccc(OC(=O)c2ccccc2)cc1`, for which the growth in assay [1] was 14.1%; in assay [2], 6.24% (active); in assay [3], 77.3%; in [4] it was 50.3%; in [5], 37.8%; in assay [6], 19.4%. The growth is 35.3% in [7], -3.38% (active) in [8], -21.8% (active) in assay [9] and -1.89% (active) in assay [10].

Take `COc1ccc(C2CC(c3ccccc3)=NN2C(=O)c2cc(OC)c(OC)c(OC)c2)cc1O` (stereo not given): the growth was 16.2% in [1]; 36% in assay [2]; 34.7% in assay [3]; 47.3% in assay [4]; 20.6% in [5]; 22.5% in [6]. In addition, the growth was 22.4% in [7], 25.9% in assay [8], 42.9% in assay [9] and 64.9% in assay [10].

In the case of `C[N+]1=C(/C=C/c2ccccc2Cl)C(C)(C)c2ccccc21`, the growth in assay [1] is 101%; in [2], 91.4%; in [3] it was 95.5%; in [4], 107%; in assay [5], 84.2%; in [6], 83.5%. Also, the growth in [7] was 92.2%; in assay [8] it was 91.9%; in assay [9], 85.5%; in [10], 103%.

For `N#Cc1ccc(O)c(C2=NCC(c3ccc(-c4ccccc4)cc3)O2)c1` (stereo not given), the growth in assay [1] is 24.6%; in assay [2], 18.1%; in [3] it was 26.2%; in assay [4], 18%; in assay [5], 4.51% (active); in [6] it was 25.5%. Also, the growth in [8] was -5.35% (active); in assay [9], 11.8%; in [10], 23.7%.

With `Cc1c(C(C)(C)O)cn2ncnc(Oc3ccc(NC(=O)Nc4ccc(Cl)c(C(F)(F)F)c4)c(F)c3)c12`, the growth in assay [1] is 55.5%; in [2], 61.1%; in [3], 36.5%; in assay [4], 53.2%; in assay [5], 47%; in assay [6], 39.2%. In addition, the growth in assay [8] is 72%; in assay [9], 59.7%; in [10], 71.3%.

On to `O=C(/C=C/C12c3ccccc3C(c3ccccc31)C1C(=O)NC(=O)C12)c1ccc(I)cc1` (stereo not given), for which the growth in assay [1] is 39.7%; in assay [2], 29.6%; in assay [3], 63.6%; in [4], 63.4%; in assay [5], 34.5%; in assay [6], 34.5%. In addition, the values for the growth in [8], in [9] and in [10] were 51.9%, 37.8% and 64%, respectively.

As for `COc1cc(/C=C/C(=O)c2cc(OC)c(OC)c(OC)c2)ccc1Oc1nc2c(c(=O)n(C)c(=O)n2C)n1C`, the growth in assay [1] was 0.728% (active); in assay [2] it was -51.1% (active); in assay [3], 31%; in assay [4], 18.7%; in assay [5], -81.9% (active); in assay [6], 7.57% (active). Also, the figures for the growth in assay [8], in assay [9] and in [10] were -74.1% (active), -81.1% (active) and -45.3% (active), respectively.

As for `CCSc1ccnc(N)n1`, the growth in assay [1] was 102%; in [2] it was 113%; in [3], 95.2%; in assay [4], 103%; in assay [5], 105%; in assay [6], 96%. For the same compound, the growth in assay [7] was 107%; in assay [8] it was 99%; in [9] it was 99.9%; in assay [10], 114%.

In the case of `O=C1/C(=C/c2ccccn2)SC(=S)N1N1CCOCC1`, the growth in assay [1] was 102%; in [2] it was 103%; in assay [3], 90.4%; in assay [4], 101%; in assay [5], 98.1%; in [6], 94.6%. For the same compound, the growth was 92.8% in assay [8], 97.8% in assay [9] and 105% in assay [10].

For the compound `COc1ccc(C(O)c2cc3c(N)c(C(=O)Nc4cccc5ccccc45)sc3nc2C)cc1` (stereo not given), the growth in assay [1] was 6.45% (active); in assay [2], 6.41% (active); in [3], 32.5%; in assay [4] it was 25%; in [5] it was 20.1%; in [6], 14.1%. Moreover, the growth in assay [7] is -47.4% (active); in [8] it was 18.6%; in [9], 19.1%; in assay [10], 57.6%.

Take `COc1ccc(C2CC(n3ccnc3)c3cc(OC)c(OC)c(OC)c32)cc1O` (stereo not given): the growth in [1] was 59.9%; in assay [2], 102%; in [3] it was 90.2%; in assay [4], 93.7%; in assay [5], 80.4%; in assay [6] it was 60.7%. Further, the growth in assay [8] was 65.5%; in [9], 86.4%; in [10], 78.3%.

For `O=c1oc2ccccc2cc1-c1nn(-c2ccccc2)cc1-c1nn[nH]n1`, the growth was 100% in [1]; 104% in [2]; 76.2% in assay [3]; 98% in [4]; 104% in [5]; 91.5% in [6]. The growth in assay [7] was 102%; in assay [8], 93.3%; in assay [9] it was 89%; in [10], 107%.

On to `C=C(C)[C@@H]1CC[C@]2(C(=O)N3CCNCC3)CC[C@]3(C)[C@H](CC[C@@H]4[C@@](C)(CCC(=O)N5CCNCC5)[C@H](C(=C)C)CC[C@]43C)[C@@H]12`, for which the growth is 30.8% in assay [1]; 26.1% in assay [2]; 86.3% in assay [3]; 99% in assay [4]; 7.62% (active) in assay [5]; 57.7% in assay [6]. For the same compound, the growth in assay [8] was 104%; in [9] it was 44.4%; in [10], 96.7%.

For `C=CN(C(=O)N1CCN(c2cc3c(cc2F)c(=O)c(C(=O)O)cn3C2CC2)CC1)c1nc(-c2ccccc2)cs1`, the growth in assay [1] was 102%; in [2], 93.1%; in assay [3], 109%; in assay [4], 96%; in [5], 101%; in assay [6] it was 91.1%. Also, the growth was 95.7% in assay [7], 86% in assay [8], 77.5% in assay [9] and 101% in assay [10].

On to `Cc1c2cnccc2c(C)c2c1c1cc(CO)ccc1n2C`, for which the growth in assay [1] is -10.9% (active); in assay [2], -16.3% (active); in assay [3], -45.1% (active); in [4], -22.2% (active); in assay [5], -38.1% (active); in [6], -9.48% (active). The growth is -74.7% (active) in [8], -63.5% (active) in assay [9] and -69.5% (active) in assay [10].

For `c1cc(OCCN2CCCC2)ccc1CNc1ccc2nc(CCC3CCCCC3)[nH]c2c1`, the growth was 3.99% (active) in [1]; 7.25% (active) in assay [2]; 64.1% in assay [3]; 68.7% in assay [4]; 4.28% (active) in [5]; 52% in [6]. Also, the growth is 62.8% in assay [8], -78.5% (active) in [9] and -85.3% (active) in assay [10].

Consider `COc1ccc(Cl)cc1Nc1nc(C(F)(F)F)ccc1C(=O)N/N=C/c1ccc([N+](=O)[O-])cc1`, for which the growth was 3.38% (active) in assay [1]; 2.62% (active) in assay [2]; 29.5% in assay [3]; 22.9% in [4]; -27% (active) in [5]; -5.64% (active) in [6]. For the same compound, the growth in assay [7] was -17.7% (active); in assay [8], 17.3%; in assay [9], -32.8% (active); in assay [10], 22.8%.

On to `CS(=O)(=O)Nc1cc(-c2ccc3ncnc(Nc4ccc(F)c(Cl)c4)c3c2)ccc1Cl`, for which the growth was 41.3% in assay [1]; 34.8% in assay [2]; 30.5% in [3]; 57.6% in assay [4]; 42.4% in assay [5]; 36.8% in [6]. Also, the growth is 28.8% in assay [7], 53.8% in assay [8], 37.9% in assay [9] and 57.1% in [10].

On to `O=C(Nc1nc(Cl)nc(Nc2ccc(N3CCOCC3=O)cc2)n1)c1ccc(Cl)s1`, for which the growth in assay [1] is 94.2%; in assay [2], 94.3%; in [3], 103%; in assay [4], 88.2%; in assay [5], 85.4%; in assay [6] it was 85.4%. The growth was 91.3% in [7], 87% in [8], 62.1% in [9] and 96% in assay [10].

As for `CCN1C(=O)N(CC)C2C1NN=c1s/c(=C\c3ccc(OC)cc3)c(=O)n12` (stereo not given), the growth in assay [1] was 10.3%; in [2], 3.44% (active); in [3] it was 23%; in assay [4], 26.9%; in assay [5], 7.45% (active); in [6], 26.5%. Further, the growth in assay [7] was -10.8% (active); in assay [8], 23.9%; in assay [9] it was 17.1%; in assay [10], 56.4%.

For `CC1SC(c2ccccc2O)N(NC(=O)CCC(=O)c2nc3ncccc3[nH]2)C1=O` (stereo not given), the growth is 103% in assay [1]; 105% in [2]; 83.8% in [3]; 101% in [4]; 97.3% in assay [5]; 92.3% in assay [6]. Also, the growth was 99.4% in assay [8], 84.8% in [9] and 113% in assay [10].

Regarding `COC(=O)[C@]1(C)CCC[C@]2(C)[C@H]3C[C@@H]4[C@H]5[C@@H]6CC/C(=N\OCC/C(N)=N/O)[C@H]5[C@@]3(CC[C@H]21)CC4(C(C)C)O6`, the growth in assay [1] was 36.6%; in assay [2], 74.2%; in assay [3], 66.9%; in assay [4], 89.4%; in assay [5] it was 68.4%; in assay [6], 47.5%. The growth is 73.2% in assay [7], 58.5% in assay [8], 69% in [9] and 88.9% in assay [10].
